{
  "source": "PubChem BioAssay (NCATS)",
  "note": "Inconclusive results are not listed. Values without a mark were called inactive. The source made the active and inactive calls. Calls come from the whole dose curve; as a rule, active = well fitted cell-killing curve with a large enough effect; inconclusive = small, poorly fitted or top-dose-only effect; inactive = flat fitted curve, though single readings scatter. Note: nearly all actives have a fitted effect of over 55% in size.",
  "data": [
    {"assay": "Cell Viability - LYMP2-017 (AID 972); note: % is set by controls: 0 for no effect and ±100 for the full control effect", "conditions": "LYMP2-017 lymphoblastoid cell viability; series mostly up to 92.2 µM; activity change, negative = cytotoxicity: at the top concentration", "procedure,_shortened": "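Human lymphoblastoid cells (2500/well) were seeded in complete medium, held 5 hr at 37 C, then exposed to compounds for 24 hr at 37 C. Intracellular ATP was read by CellTiter-Glo luminescence after 30 min at room temperature, with AC50 values from Hill-equation fits.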", "units": {"activity change, negative = cytotoxicity": "%"}, "values": [
      {"compound": "O=C(O)c1ccc(Cl)c(Cl)c1", "activity change, negative = cytotoxicity": 2.01},
      {"compound": "Cc1cccc2ccccc12", "activity change, negative = cytotoxicity": 4.72},
      {"compound": "CC(C)N(C)C", "activity change, negative = cytotoxicity": -8.48},
      {"compound": "Clc1ccccn1", "activity change, negative = cytotoxicity": -6.96}
    ]},
    {"assay": "Cell Viability - LYMP2-019 (AID 973); note: potency is the fitted concentration of half-maximal effect;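 for activity change, negative = cytotoxicity: 0% = DMSO alone and full effect = 92 µM tetraoctylammonium bromide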", "conditions": "LYMP2-019 lymphoblastoid cell line viability; series mostly up to 92.2 µM; activity change, negative = cytotoxicity: at the top concentration", "procedure,_shortened": "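Human lymphoblastoid cells were seeded at 2500 cells/well, preincubated 5 hr at 37 C, then exposed to compounds for 24 hr at 37 C in complete medium. Intracellular ATP was measured by CellTiter-Glo luminescence; AC50 from Hill fits.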", "units": {"activity change, negative = cytotoxicity": "%"}, "values": [
      {"compound": "CC(=O)Nc1ccc(C)cc1", "activity change, negative = cytotoxicity": -10.7},
      {"compound": "O=C1OC(=O)c2c(Br)c(Br)c(Br)c(Br)c21", "activity change, negative = cytotoxicity": -0.631},
      {"compound": "O=C(O)CNC(=O)c1ccc([N+](=O)[O-])cc1", "activity change, negative = cytotoxicity": -5.1},
      {"compound": "Cc1ccccc1C=O", "activity change, negative = cytotoxicity": -2.65},
      {"compound": "CNc1ccccc1", "activity change, negative = cytotoxicity": -9},
      {"compound": "Cc1cccc(C(=O)O)c1", "activity change, negative = cytotoxicity": -3.06},
      {"compound": "CC1CCC2CC1C2(C)C", "note": "(stereo not given)", "activity change, negative = cytotoxicity": 0.335},
      {"compound": "CC(C)C=O", "activity change, negative = cytotoxicity": 3.84},
      {"compound": "O=Cc1ccc(CO)o1", "activity change, negative = cytotoxicity": -26.1},
      {"compound": "O=[N+]([O-])c1ccccc1CCO", "activity change, negative = cytotoxicity": -1.66},
      {"compound": "O=Cc1c(Cl)cccc1Cl", "activity change, negative = cytotoxicity": -17},
      {"compound": "CCCCCCC=O", "activity change, negative = cytotoxicity": 1.49},
      {"compound": "CCCCC(CC)COCC1CO1", "note": "(stereo not given)", "activity change, negative = cytotoxicity": -6.35},
      {"compound": "CC(CCl)OC(C)CCl", "note": "(stereo not given)", "activity change, negative = cytotoxicity": -11.3},
      {"compound": "COc1ccc(N)c(C)c1", "activity change, negative = cytotoxicity": -15.8},
      {"compound": "CC=C(Cl)Cl", "activity change, negative = cytotoxicity": -10.8},
      {"compound": "O=[N+]([O-])c1c(Cl)cc(Cl)cc1Cl", "activity change, negative = cytotoxicity": -11.8},
      {"compound": "CCC(C)(C)C(=O)O", "activity change, negative = cytotoxicity": -10.6},
      {"compound": "CCOC(C)(C)C", "activity change, negative = cytotoxicity": 12.6},
      {"compound": "CC(C)(O)CCC(C)(C)O", "activity change, negative = cytotoxicity": -9.83},
      {"compound": "O=Nc1ccc(NO)cc1", "Potency": "50.1 µM (active)"},
      {"compound": "COCCOC(=O)c1ccccc1C(=O)OCCOC", "activity change, negative = cytotoxicity": -5.93},
      {"compound": "C=C(C)C1CC=C(C)C(OC(C)=O)C1", "note": "(stereo not given)", "activity change, negative = cytotoxicity": -2.12},
      {"compound": "CSCCC=O", "activity change, negative = cytotoxicity": -9.99},
      {"compound": "CCCCC(C=O)CC", "note": "(stereo not given)", "activity change, negative = cytotoxicity": -0.131},
      {"compound": "Cc1nc2ccc(Cl)cc2[nH]1", "activity change, negative = cytotoxicity": -10.8},
      {"compound": "CC(O)COC(C)(C)C", "note": "(stereo not given)", "activity change, negative = cytotoxicity": 1.11},
      {"compound": "CCOCC(=O)O", "activity change, negative = cytotoxicity": -0.174},
      {"compound": "CC1=C(/C=C/C(C)=C/C=C/C(C)=C\\C=O)C(C)(C)CCC1", "Potency": "50.1 µM (active)"},
      {"compound": "[O-]/[N+](=N\\O)c1ccccc1", "activity change, negative = cytotoxicity": -10.9},
      {"compound": "Cc1ccc2oc(=O)ccc2c1", "activity change, negative = cytotoxicity": -12.5}
    ]}
  ]
}
